From PubChem
This is a sample that favours compounds with a hit; in the whole collection about 9.2% have one here.
ELG1 DNA repair: blocks ELG1-dependent DNA repair in HEK293T cells; HEK293T ELG1-luciferase reporter, luminescence, 16 h; DNA damage induced by 5-fluorouridine; Potency, µM (series often up to 46.1 µM), for the others: at the top dose activity change, negative = inhibition, most hits filed as inhibitors; 2.3% of 330,000 active; note: % is set by controls: 0 for no effect and ±100 for the full control effect; nearly all actives have a fitted effect of over 55% in size
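Reporter activity after DNA damage by 5-fluorouridine is monitored. Compound-treated cells incubate 16 hr at 37 °C, then ONE-Glo is added for 30 min before luminescence reading.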
NPC1 promoter act: activators of NPC1 promoter | Potency, µM (doses to about 9.22 µM), for inactives: at the top dose activation, most hits filed as activators | 2.4% of 320,000 active | Huh7 NPC1 promoter luciferase reporter, 24 h; note: % of control where 0% means no effect; nearly all actives have a fitted effect of over 60% in size
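Compounds in DMSO were transferred onto Huh7 NPC1-luciferase reporter cells pre-incubated 2 h; after 24 h at 37 °C, Amplite reagent was dispensed and luminescence recorded 10 min later.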
ELG1 genotoxic: induces genotoxicity in HEK293T cells with luciferase-tagged ELG1. HEK293T ELG1-luciferase reporter, luminescence, 16 h. Potency, µM (doses to about 46 µM), inactives show at the top dose activity change, positive = activation, actives largely listed as activators. 1.3% of 330,000 active. AID 504466; note: % of control where 0% means no effect; nearly all actives have a fitted effect of over 60% in size
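Step 1: seed 2,000 HEK293T ELG1-luciferase cells per well. Step 2: add compound or DMSO, incubate 16 hr at 37 °C. Step 3: ONE-Glo, 30 min at room temperature, read luminescence.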
Rab9 promoter act: activates the Rab9 promoter. 2.8% of 320,000 active. Huh7 Rab9 promoter-luciferase reporter, luminescence, 24 h. Potency, µM (series often up to 9.22 µM), without a hit: at the top dose activation, negative = inhibition, actives largely listed as activators. AID 485297; note: % of control where 0% means no effect; nearly all actives have a fitted effect of over 60% in size
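Measured in stably transfected Huh7 cells bearing a Rab9 promoter–luciferase construct: 24 h compound treatment at 37 °C, followed by luminescence detection.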
SMN2 splice up: increases expression of the SMN2 splice variant; 2.8% of 210,000 active; Potency, µM (highest dose often 46.1 µM), without a hit: top-dose activity change, positive = activation, hits mostly activators; HEK293 SMN2-luciferase splicing reporter, luminescence, 30-36 h; note: % of control where 0% means no effect; nearly all actives have a fitted effect of over 55% in size
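HEK293 cells carry an SMN2 minigene-luciferase reporter in which exon 7 inclusion puts luciferase in frame. Cells were seeded at 2000 cells/well, attached for 10-12 hours, then exposed to compounds for 30-36 hours at 37C before ONE-Glo luminescence.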
FLuc modulator: firefly luciferase modulation, counter-screen for miR-21 project; P08659; Potency, µM (top dose mostly 57.5 µM), without a hit: at the top dose activity change, negative = inhibition, usual class: inhibitors; 6.9% of 360,000 active; purified FLuc, Km substrates, luminescence inhibition;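 note: plate controls were vehicle for no effect and reference inhibitor for full effect; nearly all actives have a fitted effect of over 55% in size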
Target sequence (P08659 whole entry, looked up): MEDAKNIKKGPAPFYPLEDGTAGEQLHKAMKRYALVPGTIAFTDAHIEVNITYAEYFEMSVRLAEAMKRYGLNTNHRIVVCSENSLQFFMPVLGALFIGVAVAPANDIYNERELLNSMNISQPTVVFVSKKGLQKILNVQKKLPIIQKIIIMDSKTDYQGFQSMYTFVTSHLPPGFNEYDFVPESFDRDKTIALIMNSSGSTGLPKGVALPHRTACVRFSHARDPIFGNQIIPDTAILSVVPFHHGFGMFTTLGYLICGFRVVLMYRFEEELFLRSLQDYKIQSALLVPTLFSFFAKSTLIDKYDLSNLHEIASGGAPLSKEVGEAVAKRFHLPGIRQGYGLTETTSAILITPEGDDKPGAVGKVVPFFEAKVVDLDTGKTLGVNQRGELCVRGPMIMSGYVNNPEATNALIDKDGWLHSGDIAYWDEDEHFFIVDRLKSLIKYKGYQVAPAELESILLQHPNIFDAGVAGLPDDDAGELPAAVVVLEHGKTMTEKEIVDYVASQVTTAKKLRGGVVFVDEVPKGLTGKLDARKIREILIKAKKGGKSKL
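Purified P. pyralis luciferase, 10 nM final, with Km-level 10 uM D-luciferin and 10 uM ATP in 50 mM Tris acetate pH 7.5, 10 mM Mg acetate, 0.01% Tween-20, 0.05% BSA; 6-point qHTS titration about 60 µM downward; luminescence read.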
* hit, by the source's call; ? = inconclusive; nt = no result shown; [ ] = another dose, or the depositor's remark. Calls come from the whole dose curve; as a rule, active = well fitted curve in the direction sought with a large enough effect; inconclusive = small, poorly fitted or top-dose-only effect, or another doubt; inactive = no such curve, though single readings can be large; an effect the other way counts as inactive or inconclusive. Potency is the fitted concentration of half-maximal effect.

SMILES | ELG1 DNA repair | NPC1 promoter act | ELG1 genotoxic | Rab9 promoter act | SMN2 splice up | FLuc modulator
Cc1ccc(-c2nn(-c3ccccc3)cc2C=C2C(=O)CC(C)(C)CC2=O)cc1 | 5% | -2% | 0% | -1% | -16% | 24µM*
COc1ccc(-c2nc(CN3CCN(C(=O)c4ccco4)CC3)c(C)o2)c(OC)c1C | 12µM* | -1% | -8% | -3% | nt | -3%
Cc1ccc2[nH]c(-c3cccc(F)c3)cc(=O)c2c1 | ? | -5% | 15µM* | -11% | -2% | 13µM*
COc1ccc(-c2csc(NC(=O)c3cc(C)oc3C)n2)cc1OC | 18µM* | -3% | -26% | 8% | nt | 19µM*
COc1ccc(-c2cc(C(=O)N/N=C/c3cccnc3)c3cc(C)cc(C)c3n2)cc1 | ? | -7% | -5% | -2% | nt | 7.6µM*
CCC(=O)Nc1cccc(NC(=O)c2cccc([N+](=O)[O-])c2C)c1 | 23µM* | 8% | -3% | -3% | -15% | -2%
CCCOc1ccc(-c2nnn(CC(=O)N3CCCCC3)n2)cc1 | 0% | 1% | -6% | -2% | nt | 17µM*
S=C(c1ccc(-c2ccc(Cl)cc2Cl)o1)N1CCCCC1 | ? | ? | ? | 2.8µM* | 13µM* | 4.8µM*
Cc1ccc(CNC(=O)c2cc3c(=O)n(Cc4cccnc4)ccc3nc2C)cc1 | nt | nt | nt | nt | nt | -1%
Cc1ccc(O)c(NC(=S)NC(=O)CC(C)C)c1 | ? | ? | ? | ? | 13µM* | 17µM*
Cc1cc2nc3c(nc2cc1C)C(O)=C3O | 10% | -5% | -7% | 1% | nt | ?
COc1ccc(C)cc1NC(=O)NC1CCCCCCC1 | 4% | -2% | -1% | 0% | nt | 15µM*
COc1ccc(C)cc1NC(=O)C1CCN(S(=O)(=O)c2cccs2)CC1 | 19% | -3% | 5% | 1% | nt | 1%
COc1ccc(NC(=O)c2c(NC(=O)COc3ccccc3)sc3c2CCCCC3)cc1 | nt | nt | nt | nt | -2% | -4%
COc1cc(NC(C)CCCN)c2ncccc2c1Oc1ccccc1 (centres undefined) | -6% | -3% | -4% | 1% | 9% | 4%
CCn1c(=O)c(CCC(=O)N2CCN(c3ccccn3)CC2)c(C)c2c(C)nn(-c3cccc(C)c3)c21 | 6.5µM* | -2% | -17% | -5% | nt | -1%
COC(=O)c1sccc1NC(=O)/C=C/c1ccc(Cl)cc1Cl | ? | ? | ? | ? | 11µM* | ?
CCOC(=O)c1sc(NC(=O)c2ccncc2)c(C#N)c1C | 21µM* | -1% | -4% | -9% | -75% | 11µM*
NC(Cc1c[nH]c2ccccc12)C(=O)NCc1ccccc1 (centres undefined) | 8% | 4% | 3% | 9% | nt | -4%
CCCc1ccc2oc(C(=O)NCc3nnc(C)o3)c(C)c2c1 | ? | 2µM* | 9.2µM* | 2.8µM* | nt | 9.5µM*
Cn1c2ccccc2c(=O)c2ccc(C#CC3(N)CCCCC3)cc21 | ? | 4µM* | 7.3µM* | 2µM* | nt | 6.7µM*
O=c1oc2ccccc2cc1-c1csc(NN=C2CCCC2)n1 | ? | 8% | 4% | 15% | -1%[1.84 µM] | -13%
c1ccc(CSc2ccc(-c3cccnc3)nn2)cc1 | ? | ? | 13% | ? | ? | 21µM*
Cc1cc(C)nc(N/N=C/c2cccc3ccccc23)n1 | ? | 15% | 9% | -2% | 26% | 12µM*
CCc1ccc2c(-c3cccc(Cl)c3)nc(=O)n(CC)c2n1 | nt | -11%[46.1 µM] | nt | -7%[46.1 µM] | nt | nt
Cc1ccc(-n2cc(CNCC3CC(=O)N(C4CC4)C3)c(-c3cccc(C)c3)n2)cc1 (centres undefined) | ? | -5% | -4% | 9% | nt | 21µM*
CCN(CC)C(=O)Oc1ccc2c(=O)c(-c3ccc(OC)cc3)c(C)oc2c1 | ? | -4% | -10% | -1% | -47% | ?
Cc1ccc(NC(=O)CN(C)C(=O)c2ccc(C(F)(F)F)cc2)cc1 | 13% | -1% | 2% | 1% | 4% | -3%
